Test results as given in PubChem BioAssay (NCATS).
Results filed as inconclusive are left out. Activity calls are given as the source filed them. Calls come from the whole dose curve; as a rule, active = well fitted cell-killing curve with a large enough effect; inconclusive = small, poorly fitted or top-dose-only effect, or effect the other way; inactive = flat fitted curve, though single readings scatter.

Assay: qHTS for Inhibitors of ATXN expression: Validation of Cytotoxic Assay (AID 588349)
Conditions: cytotoxicity counter-screen for ATXN expression inhibitors, cell viability; series mostly up to 57.1 µM; activity change, negative = cytotoxicity: at the top concentration
Method in brief: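 HEK293 cells treated with titrated compound for 72 hr at 37 degrees C; viability read as intracellular ATP by CellTiter Glo luminescence.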
% is set by controls: 0 for no effect and ±100 for the full control effect.

| Compound | activity change, negative = cytotoxicity |
| --- | --- |
| CNC(=O)c1cc2c(cn1)[nH]c1ccccc12 | -11.8% (inactive) |
| O=S(=O)(c1cccc2c(Cl)cccc12)N1CCCNCC1 | -20.9% (inactive) |
| N#CC(C#N)=C(N)/C(C#N)=C/c1ccc(O)cc1 | -16.4% (inactive) |
| CCCCCC(O)CCCC(=O)O (stereo not given) | -10.6% (inactive) |
| Cn1c(=O)[nH]c2ncn(C)c2c1=O | -1.34% (inactive) |
| CCCn1c(=O)c(C)cn2nc(N)nc12 | -3.5% (inactive) |
| CN(C)S(=O)(=O)c1ccc2c(c1)/C(=C/c1cc3c([nH]1)CCCC3)C(=O)N2 | -12% (inactive) |
| CCCCCCCCCC(=O)NC(CN1CCOCC1)[C@H](O)c1ccccc1 (stereo not given in full) | -25.3% (inactive) |
| Nc1ccc2c3c(cccc13)C(=O)NC2=O | -0.347% (inactive) |
| Cc1cc(Cn2cnc3c2C[C@@H](C(=O)O)N(C(=O)C(c2ccccc2)c2ccccc2)C3)ccc1N | -9.11% (inactive) |
| CN1CC(O)C(O)C(O)C1CO (stereo not given) | -8.86% (inactive) |
| NCCNS(=O)(=O)c1cccc2c(Cl)cccc12 | -9.74% (inactive) |
| CC#CCOC(=O)c1c(C)nc2sc3c(c2c1N)CCC(O)C3 (stereo not given) | -8.49% (inactive) |
| Cc1nc2n(c(=O)c1CCN1CCC(c3noc4cc(F)ccc34)CC1)CCCC2O (stereo not given) | -17% (inactive) |
| CC(=O)SC1CC2=CC(=O)CC[C@]2(C)C2CC[C@@]3(C)C(CC[C@@]34CCC(=O)O4)C12 (stereo not given in full) | -26% (inactive) |
| CCn1c(=O)[nH]c2cc(Cl)c(Cl)cc21 | -5.61% (inactive) |
| N#CC(=C(\N)Sc1ccccc1N)/C(C#N)=C(/N)Sc1ccccc1N | -15.4% (inactive) |
| N[C@H](C(=O)O)[C@H](Cc1ccccc1)C(=O)O | -9.22% (inactive) |
| CSC(=N)N | -20.2% (inactive) |
| CC(C)[C@@H]1CC[C@@H](C)C[C@@H]1P(=O)(c1ccccc1)c1ccccc1 | -11.1% (inactive) |
| N[C@H](C(=O)O)[C@H]1C[C@@H]1C(=O)O | 5.9% (inactive) |
| CC1=C(/C=C/C(C)=C/C=C/C(C)=C\C(=O)O)C(C)(C)CCC1 | -14% (inactive) |
| COc1cc(CNC(=O)CCCCCCC(C)C)ccc1O | -15.6% (inactive) |
| CN1C2CCC1CC(OC(c1ccccc1)c1ccccc1)C2 (stereo not given) | -22.7% (inactive) |
| C=CCN1CCc2c(cc(O)c(O)c2Br)[C@@H](c2ccccc2)C1 | -29.3% (inactive) |
| Nc1nc2[nH]c(=O)cnc2c(=O)[nH]1 | -7.23% (inactive) |
| COc1ccc(CCn2nnnc2C2(c3ccc(C)cc3)CC2)cc1 | -8.31% (inactive) |
| Nc1ncnc2c1nc(Br)n2C1OC2COP(=O)(O)O[C@@H]2C1O (stereo not given in full) | 4.93% (inactive) |
| CC(O)C(O)[C@H]1CNc2nc(N)[nH]c(=O)c2N1 (stereo not given in full) | 12.6% (inactive) |
| N=S(=O)(O)Cc1noc2ccccc12 | 8.2% (inactive) |
